The source made the active and inactive calls. The calls were made as follows: active = hit-call score of the fitted dose curve at least 0.9, where 1 is the maximum; inactive = score below 0.9.

Read-out in this test: CD90, THY1 (gene 7070)
In words: BSK_BF4T_CD90: BioMAP Diversity Plus: BF4T Assay for CD90 Biomarker Activity (AID 2284262). The conditions noted are these: primary human bronchial epithelial cells with fibroblasts. Here is the method: BSK_BF4T is a cell-based, multiplexed-readout assay that uses bronchial epithelial cells and dermal fibroblasts, a human vascular primary cell, with measurements taken at 24 hours after chemical dosing in a microplate: 96-well plate.BSK_BF4T_CD90 is an assay component measured in the BSK_BF4T assay. It measures CD90 antibody related to regulation of gene expression using ELISA technology.Data from the assay component BSK_BF4T_CD90 was analyzed at the endpoint, BSK_BF4T_CD90, in the positive analysis fitting direction relative to DMSO as the negative control and baseline of activity. Using a type of binding reporter, gain or loss-of-signal activity can be used to understand protein changes. To generalize the intended target to other relatable targets, this assay endpoint is annotated to the 'cytokine' intended target family, where the subfamily is 'inflammatory factor'.
The levels of cell surface (or secreted, indicated by the prefix "s") biomarker endpoints were measured by ELISA. Overt cytotoxicity to cells in confluent adherent cultures (all systems other than the BT system) was assessed by measuring total protein levels using sulforhodamine B (SRB) staining in parallel cultures at the time of biomarker measurements, indicated as SRB endpoints. For proliferation assays for adherent cell types, individual cell types are cultured at sub-confluence and relative cell numbers quantified by SRB staining at time points optimized for each system (48 h: 3C and CASM3C systems; 72 h: BT and HDF3CGF systems; 96 h: SAg system). SRB was performed by staining cells with 0.1% SRB after fixation with 10% TCA and reading wells at 560 nm.Viability and proliferation of PBMC (T cells) was quantified by Alamar Blue reduction for the SAg and BT systems. For PBMC viability (referred to as PBMC Cytotoxicity within the assay endpoint names), cells were plated (75,000/well in a 96-well plate) and then chemical samples added for 1 h before addition of activators, SEB and TSST-1 (20 ng/mL final concentration each). Cells were incubated for 90 h. Then, Alamar Blue (20 uL/well) (Invitrogen, Cat DAL1100) was added for 6 h, and the plates were read with a fluorescence microplate reader at 546/580 nm (excitation/emission). For PBMC proliferation, cells were plated and activated as above but incubated for only 16 h prior to addition of Alamar Blue. Plates were read after 6 h.
For the molecule `C=CC(=O)OCC(F)(F)C(F)F`, the outcome was inactive. As to `O=S(=O)(F)C(F)(F)C(F)(F)C(F)(F)C(F)(F)C(F)(F)C(F)(F)C(F)(F)C(F)(F)F`, the outcome was inactive. In the case of `OCC(F)(F)OC(F)(F)C(F)(F)OC(F)(F)C(F)(F)OC(F)(F)F`, the outcome was inactive. Consider `FC(F)(F)C(F)(C(F)(F)F)C(F)(F)C(F)(F)CC1CO1` (centres undefined), for which the result was inactive. Regarding `COC(=O)C(F)(F)C(F)(F)OC(F)(C(F)(F)F)C(F)(F)OC(F)=C(F)F` (centres undefined), the outcome was inactive. Under `O=C(O)C(F)(OC(F)(F)C(F)(F)C(F)(F)F)C(F)(F)F` (centres undefined) stands “inactive”; under `OCC(F)(F)OC(F)(F)C(F)(F)OC(F)(F)C(F)(F)OC(F)(F)CO`, “inactive”; under `O=C(O)C(F)(F)OC(F)(F)C(F)(F)OC(F)(F)F`, “inactive”. `O=C(O)C(F)(F)C(F)(F)C(=O)O`: the result was inactive. In the case of `OCC(F)(F)OC(F)(F)C(F)(F)OC(F)(F)CO`, the outcome was inactive. As for `O=C(O)C=CC(F)(C(F)(F)F)C(F)(F)F`, the outcome was inactive.

Take `NC(=O)C(F)(F)C(F)(F)F`: the result was inactive. On to `O=C(O)C(F)(F)OC(F)(F)C(F)(F)OC(F)(F)C(=O)O`, for which the outcome was inactive. Consider `CC(O)C(F)(F)C(F)(F)F` (centres undefined), for which the result was inactive.

The values are drawn from PubChem BioAssay (EPA / NIEHS).
